Only some compounds are listed: those with a hit (about 3.5% of all), similar ones and a draw of the others.
FBW7 act – activators of human E3 ligase FBW7. Q969H0. AlphaScreen FBW7–phospho-cyclin E peptide binding, activator screen. normalized activity (activation), % at 26.1 µM. 650,000 tested, 0.13% active; in the data active means normalized activity above about 1.9%;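 further: purified mutant Fbw7 with reduced substrate affinity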
GPR151 activ – activates the human receptor GPR151; Q8TDV0; activation, % at 11.2 µM; 650,000 tested, 1% active; PathHunter beta-arrestin GPR151 cells, luminescence; in the data active means activation above about 4.9%
MITF primary – inhibitors of human MITF. O75030. AID 1259374. AlphaScreen MITF homodimerization, bead proximity signal. 650,000 tested, 0.91% active. inhibition, % at 2.6 µM; in the data active means inhibition above about 50%
TEAD-YAP inh – TEAD-YAP interaction inhibition. HEK-TIYL cells, TEAD-Gal4/YAP UAS-luciferase luminescence. inhibition, % at 9.12 µM. 640,000 tested, 1.4% active. AID 1259422; in the data active means inhibition above about 32%
MITF inh conf – confirmation of human MITF inhibitors | inhibition, % at 2.6 µM | 4,700 tested, 16% active | AlphaScreen MITF homodimerization, biotin/His-MITF beads | shares compounds with MITF primary;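 active means inhibition above a cutoff derived from the DMSO control wells, cut at about 28% in these data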;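 further: inhibitors lower the bead chemiluminescence by keeping MITF from dimerizing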
AlphaScreen intf2 – optically interferes with AlphaScreen signal. inhibition, % at 2.6 µM. 4,700 tested, 7.6% active. LysRS AlphaScreen counterscreen, signal interference, triplicate. shares compounds with MITF primary;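 active means inhibition above a cutoff derived from the DMSO control wells, cut at about 30% in these data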
Numbers stand for hits; 0 = inactive; - = not tested or not shown.

SMILES	FBW7 act	GPR151 activ	MITF primary	TEAD-YAP inh	others
CN1CCN(Cc2cccc([N+](=O)[O-])c2)CC1	0	0	0	0
CCC1/C=C/C=C/C[C@H](C)[C@@H](O)[C@](C)(O)C(=O)[C@@H](C)[C@H](O)[C@@H](C)C(=O)[C@H](C)[C@@H](O)[C@H](C)/C=C/C(=O)OC2[C@@H](C)C(CC1)OC1(CC[C@@H](C)C(C[C@H](C)O)O1)[C@@H]2C (some centres undefined)	0	0	0	94
CN1CC=C(c2noc(CCC(=O)Nc3cccc(Cl)c3)n2)CC1	1.9	0	0	0
CC1(C)CC2CC(C)(CN2CCC#N)C1 (centres undefined)	0	0	52.8	0	MITF inh conf=0;AlphaScreen intf2=0
Cc1cccc(OP(N)(=O)Oc2cccc(C)c2)c1	0	0	0	0
COc1ccc(CN2CCN(Cc3ccc(Cl)cc3)CC2)cc1Br	0	0	80.4	0	MITF inh conf=0;AlphaScreen intf2=0
CN1CC=C(c2noc(CCC(=O)Nc3ccc(F)c(Cl)c3)n2)CC1	2.1	0	0	0
CCOc1ccccc1NC(=O)CCc1nc(C2=CCN(C)CC2)no1	0	0	0	0
COC(=O)Nc1nc2ccccc2[nH]1	0	0	0	35.2
O=[N+]([O-])c1ccccc1CN1CCN(Cc2ccc(F)cc2)CC1	0	0	67.9	0	MITF inh conf=0;AlphaScreen intf2=0
Cc1cc([N+](=O)[O-])c2ccccc2[n+]1[O-]	0	0	0	91.7
C[C@H]1CCC/C=C/[C@@H]2C[C@H](O)C[C@H]2[C@H](O)/C=C/C(=O)O1	0	0	0	68
CCOC(=O)C1C2NC(=S)N(c3ccc(Cl)cc3)C1(C)Oc1ccc(OC)cc12 (centres undefined)	0	0	0	50.5
CC1CCCC(N2CCN(C(=O)COc3ccccc3)CC2)C1 (centres undefined)	0	0	0	0
COc1ccc(OC)c(C2=NCC(=O)Nc3c2oc2ccc(Cl)cc32)c1	0	0	0	58.6
COc1ccccc1CN1CCN(Cc2ccc(C)cc2)CC1	0	0	76	0	MITF inh conf=0;AlphaScreen intf2=0
CC1(C)CC(=O)c2sc(N[N+](=O)[O-])nc2C1	0	0	84	0	MITF inh conf=0;AlphaScreen intf2=0
c1ccc2cc(-c3ccc4c(c3)COC3(CCNCC3)O4)ccc2c1	0	0	0	84
O=C(c1noc2c1COc1ccccc1-2)N1CCC2(CC1)OCCO2	0	0	0	75
CC1(C(=O)O)C2CCC(O2)C1(C)C(=O)O (centres undefined)	0	0	0	0
COc1ccccc1CN1CCN(c2ccc([N+](=O)[O-])cc2)CC1	0	0	0	0
S=P1(N2CCOCC2)C2=C(CCC2)C2=C(CCC2)N1c1ccccc1 (centres undefined)	0	0	0	0
CCN(CC)C(=O)c1ccc(NC(=O)c2ccccn2)cc1	0	0	0	41.9
CN1CC=C(c2noc(CCC(=O)Nc3ccccc3Cl)n2)CC1	0	0	0	0
CCC1CN(C)CCC1(O)c1ccccc1 (centres undefined)	0	0	0	0
CCOc1cc(C2C(C#N)=C(N)Oc3c2c(=O)oc2ccccc32)cc([N+](=O)[O-])c1O (centres undefined)	0	0	0	0
CC(=O)OC1CCC23C(=O)OC45CCC(C6=CC(=O)OC6)C4(C)CCC2C5CCC3(O)C1 (centres undefined)	0	0	0	101.5
C=CCN1CC[C@]23c4c5ccc(O)c4O[C@H]2C(=O)CCC3(O)[C@H]1C5 (some centres undefined)	0	0	0	-
